Measurements published in PubChem BioAssay AID743325 (National Center for Advancing Translational Sciences (NCATS), 2014).
Activity calls are given as the source filed them. Calls follow the shape of the full dose curve. Square brackets hold non-standard residues; d marks the D form. Peptide text beside a SMILES is read from it. Orn = NCCC[C@H](N)C(=O)O

Experiment: qHTS profiling of Chloroquine Analogs as inhibitors of Plasmodium falciparum (3D7) proliferation
Details: activity change, negative = inhibition: at 28.7 µM (top of the series) unless noted
Description: Plasmodium falciparum is a virulent malarial parasite that kills 1-2 million people worldwide each year. Transmitted by mosquitoes, the sporozoite form of the parasite enters the blood stream to infect hepatocytes, where they become merozoites that infect red blood cells (erythrocytes). Within erythrocytes, merozoites begin a […] cycle of growth and division, after which the parasite is released to infect new red blood cells. Gametocytes, which form within erythrocytes as well, circulate in the bloodstream and are ingested by the mosquito, thereby completing the life cycle. To profile malarial isolates for differential chemical responses and to identify inhibitors of malarial growth, an assay that measures P. falciparum growth and replication within erythrocytes was employed. This assay uses a DNA binding fluorescent dye (SYBR Green) to detect parasite DNA following cell lysis. Because mature erythrocytes lack DNA, only Plasmodium-derived DNA is detected.
The SYBR Green viability assay was adapted from a method described previously (Plouffe et al., 2008). For screening 3 ul culture medium was dispensed into 1536 well black clear bottom plates (Aurora Biotechnologies) using a Multidrop Combi (Thermo Fisher Scientific Inc.), 23 nL compounds in DMSO were added by a pin tool (Kalypsys), and 5 ul of erythrocytes infected with P. falciparum (0.3% parasitemia, 2.5% hematocrit final concentration) were added. The plates were incubated at 37 C in a humidified incubator in 5% CO2 for 72 h, and 2 ul lysis buffer (20 mM Tris HCl, 10 mM EDTA, 0.16% saponin, 1.6% triton X, 10X SYBR Green I supplied as 10,000X […] by Invitrogen) was added to each well. The plates were mixed for 25 sec with gentle shaking and incubated overnight at room temperature in the dark. The following morning, fluorescence intensity at 485(14) nm excitation and 535(25) nm emission wavelengths was measured on an EnVision (Perkin Elmer) plate reader. Plate reads were normalized relative to the control inhibitor (0.29 uM artemisinin) and vehicle (DMSO) wells present on each plate and then corrected by an algorithm using vehicle-only control plates at the beginning and end of the compound plate stack.
With C=CC(C)=C[C@@]1(C)SC(=O)C(C)=C1O the “activity change, negative = inhibition” value was -4.55% (inactive). In the case of C[C@H](N)CN1CCc2ccc(Br)cc21, the Potency is reported as 1680 nM (active). In the case of CN(C)CC/C=C1\c2ccccc2COc2ccccc21, the Potency is reported as 2020 nM (active). In the case of C[C@@H]1[C@@H](C(=O)C[C@H]2O[C@@H]3O[C@]4(C)CC[C@@H]5[C@H](C)CC[C@@H]([C@H]2C)[C@@]35OO4)O[C@@H]2O[C@]3(C)CC[C@H]4[C@H](C)CC[C@@H]1[C@@]24OO3, the Potency is reported as 1.7 nM (active). For CC[C@H]1OC(=O)[C@H](C)[C@@H](O[C@H]2C[C@@](C)(OC)[C@@H](O)[C@H](C)O2)[C@H](C)[C@@H](O[C@@H]2O[C@H](C)C[C@H](N(C)C)[C@@H]2O)[C@](C)(O)C[C@@H](C)CN(C)[C@H](C)[C@@H](O)[C@]1(C)O, the Potency was 9430 nM (active). With C=CCON=C(C[C@H]1O[C@@H]2O[C@]3(C)CC[C@@H]4[C@H](C)CC[C@@H]([C@H]1C)[C@@]24OO3)[C@H]1O[C@@H]2O[C@]3(C)CC[C@H]4[C@H](C)CC[C@@H]([C@@H]1C)[C@@]24OO3 the activity change, negative = inhibition was -102%. For Cc1cccc(C)c1NC(=O)C(C)N (configuration not stated), the “activity change, negative = inhibition” value was -9.46% [at 14.2 µM] (inactive). With CN([C@@H](Cc1ccc(OS(=O)(=O)c2cccc3cnccc23)cc1)C(=O)N1CCN(c2ccccc2)CC1)S(=O)(=O)c1cccc2cnccc12 the Potency was 237 nM (active). In the case of C[C@@H]1[C@@H](CC(C[C@H]2O[C@@H]3O[C@]4(C)CC[C@@H]5[C@H](C)CC[C@@H]([C@H]2C)[C@@]35OO4)C[S+](=O)([O-])c2ccc(COC(=O)N(C)C)cc2)O[C@@H]2O[C@]3(C)CC[C@H]4[C@H](C)CC[C@@H]1[C@@]24OO3 (some centres not stated), the “activity change, negative = inhibition” value is reported as 188% (inactive). For CC(CNC1CCCCC1)OC(=O)c1ccccc1 (configuration not stated), the “activity change, negative = inhibition” value was 9.78% [at 14.2 µM] (inactive). For CC(C)N=C(N)N=C(N)Nc1ccc(Cl)cc1, the Potency was 26.6 nM (active). For CC(C)(C)c1cc(O)c(CN)c(C(C)(C)C)c1, the Potency was 168 nM (active). In the case of C[C@@H]1CC[C@H]2[C@@H](C)C(=O)O[C@@H]3OC4(C)CC[C@@H]1C32OO4 (some centres not stated), the activity change, negative = inhibition is reported as -99.4% [at 57.5 µM]. In the case of C=C[C@@H]1CN2CCC1C[C@@H]2C(O)c1ccnc2ccc(OC)cc12 (some centres not stated), the activity change, negative = inhibition is reported as -97.6%. With COc1cc(C=CC(=O)CC(=O)C=Cc2ccc(O)c(OC)c2)ccc1O the Potency was 8410 nM (active). With CNCCC(Oc1ccccc1OC)c1ccccc1 (configuration not stated) the activity change, negative = inhibition was -93.6%. Molecule CCc1nc(N)nc(N)c1-c1ccc(Cl)cc1 has an activity change, negative = inhibition of -98.9%. With CCN(CC)CCOCCOC(=O)C(CC)(CC)c1ccccc1 the “activity change, negative = inhibition” value was 31.7% (inactive). With CC[C@@H](C)[C@H]1O[C@]2(CC[C@H]1C)C[C@@H]1C[C@@H](CC=C(C)[C@@H](O[C@H]3C[C@H](OC)[C@@H](O[C@H]4C[C@H](OC)[C@@H](O)[C@H](C)O4)[C@H](C)O3)[C@@H](C)C=CC=C3CO[C@@H]4[C@H](O)C(C)=C[C@@H](C(=O)O1)[C@]34O)O2 the activity change, negative = inhibition was -99.9%. CC(C)C[C@@H]1NC(=O)[C@H](CCCN)NC(=O)[C@H](C(C)C)NC(=O)[C@@H]2CCCN2C(=O)[C@@H](Cc2ccccc2)NC(=O)[C@H](CC(C)C)NC(=O)[C@H](CCCN)NC(=O)[C@H](C(C)C)NC(=O)[C@@H]2CCCN2C(=O)[C@@H](Cc2ccccc2)NC1=O (cyclo(V[Orn]L[dF]PV[Orn]L[dF]P)) showed an activity change, negative = inhibition of -102%. With Oc1cc(Cl)ccc1Oc1ccc(Cl)cc1Cl the Potency was 1880 nM (active). For CO[C@H]1O[C@@H]2O[C@@]3(C)CC[C@@H]4[C@@H](C)CC[C@@H]([C@H]1C)[C@@]24OO3, the “activity change, negative = inhibition” value was 167% (inactive). With C=C[C@@H]1CN2CC[C@@H]1C[C@H]2[C@H](O)c1ccnc2ccc(OC)cc12 the activity change, negative = inhibition was -98.6%. With CSc1cccc(NC(=O)CC[C@H]2O[C@@H]3O[C@]4(C)CC[C@H]5[C@H](C)CC[C@@H]([C@@H]2C)[C@@]35OO4)c1 the Potency was 21.1 nM (active). With O[C@H](c1cc(C(F)(F)F)nc2c(C(F)(F)F)cccc12)[C@H]1CCCCN1 the “activity change, negative = inhibition” value was 193% [at 14.2 µM] (inactive). With CCCC[C@@H]1C[C@@H](C(=O)NC([C@H](C)Cl)[C@H]2O[C@H](S)[C@H](O)[C@@H](O)[C@@H]2O)N(C)C1 (some centres not stated) the “activity change, negative = inhibition” value was -71.5% (inactive). Molecule Cc1cccc(C)c1OCC(=O)N[C@@H](Cc1ccccc1)[C@@H](O)C[C@H](Cc1ccccc1)NC(=O)[C@H](C(C)C)N1CCCNC1=O has an activity change, negative = inhibition of -99.8%. For CCCCN(CCCC)CCC(O)c1cc2c(Cl)cc(Cl)cc2c2cc(C(F)(F)F)ccc12 (configuration not stated), the Potency was 5.1 nM (active). C[C@@H]1Cc2c([nH]c3cc(Cl)c(F)cc23)[C@]2(N1)C(=O)Nc1ccc(Cl)cc12 gave an activity change, negative = inhibition of -101%. COc1ccc2nc3cc(Cl)ccc3c(Nc3cc(CN4CCCC4)c(O)c(CN4CCCC4)c3)c2n1 gave an activity change, negative = inhibition of -101%. With C/C(=C\c1csc(C)n1)[C@@H]1C[C@@H]2O[C@]2(C)CCC[C@H](C)[C@H](O)[C@@H](C)C(=O)C(C)(C)[C@@H](O)CC(=O)O1 the “activity change, negative = inhibition” value was 35.6% (inactive). For O=C1C(=O)c2ccccc2C(O)=C1C1CCC(c2ccc(Cl)cc2)CC1 (configuration not stated), the Potency was 0.7 nM (active). With O=C(O)c1cn(C2CC2)c2cc(N3CCNCC3)c(F)cc2c1=O the “activity change, negative = inhibition” value was -11.8% (inactive). Molecule COC(=O)C1C2CC3c4[nH]c5cc(OC)ccc5c4CCN3CC2CC(OC(=O)c2cc(OC)c(OC)c(OC)c2)C1OC (configuration not stated) has an activity change, negative = inhibition of -101% [at 57.5 µM]. In the case of Clc1ccc(COC(Cn2ccnc2)c2ccc(Cl)cc2Cl)c(Cl)c1 (configuration not stated), the activity change, negative = inhibition is reported as -97.6% [at 14.2 µM]. C[C@H]1Cc2c([nH]c3cc(Cl)c(F)cc23)[C@@]2(N1)C(=O)Nc1ccc(Cl)cc12 gave an activity change, negative = inhibition of -101%. Cc1nc2c(C#N)cccc2n1-c1ccc(C(=O)NC2CC2)s1 gave an activity change, negative = inhibition of -100%.
